Bioassay records from PubChem.
The full list was thinned out, with hits kept by preference.
IDE exosite inh – exo-site inhibitors of human IDE, primary screen, biochemical, fluorescence anisotropy, probe displacement; purified IDE, FL-6b probe fluorescence polarization; active compounds read low; z-score at 20 µM; Insulin-degrading enzyme (Homo sapiens), P14735; 17,000 compounds, 6.3% hits;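 active means z-score of -3 or lower, meaning strong loss of probe binding signal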;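 further: His-tagged human IDE residues 42-1019 made in E. coli with 30 nM FL-6b probe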
Target sequence (P14735 42-1019 limits assumed): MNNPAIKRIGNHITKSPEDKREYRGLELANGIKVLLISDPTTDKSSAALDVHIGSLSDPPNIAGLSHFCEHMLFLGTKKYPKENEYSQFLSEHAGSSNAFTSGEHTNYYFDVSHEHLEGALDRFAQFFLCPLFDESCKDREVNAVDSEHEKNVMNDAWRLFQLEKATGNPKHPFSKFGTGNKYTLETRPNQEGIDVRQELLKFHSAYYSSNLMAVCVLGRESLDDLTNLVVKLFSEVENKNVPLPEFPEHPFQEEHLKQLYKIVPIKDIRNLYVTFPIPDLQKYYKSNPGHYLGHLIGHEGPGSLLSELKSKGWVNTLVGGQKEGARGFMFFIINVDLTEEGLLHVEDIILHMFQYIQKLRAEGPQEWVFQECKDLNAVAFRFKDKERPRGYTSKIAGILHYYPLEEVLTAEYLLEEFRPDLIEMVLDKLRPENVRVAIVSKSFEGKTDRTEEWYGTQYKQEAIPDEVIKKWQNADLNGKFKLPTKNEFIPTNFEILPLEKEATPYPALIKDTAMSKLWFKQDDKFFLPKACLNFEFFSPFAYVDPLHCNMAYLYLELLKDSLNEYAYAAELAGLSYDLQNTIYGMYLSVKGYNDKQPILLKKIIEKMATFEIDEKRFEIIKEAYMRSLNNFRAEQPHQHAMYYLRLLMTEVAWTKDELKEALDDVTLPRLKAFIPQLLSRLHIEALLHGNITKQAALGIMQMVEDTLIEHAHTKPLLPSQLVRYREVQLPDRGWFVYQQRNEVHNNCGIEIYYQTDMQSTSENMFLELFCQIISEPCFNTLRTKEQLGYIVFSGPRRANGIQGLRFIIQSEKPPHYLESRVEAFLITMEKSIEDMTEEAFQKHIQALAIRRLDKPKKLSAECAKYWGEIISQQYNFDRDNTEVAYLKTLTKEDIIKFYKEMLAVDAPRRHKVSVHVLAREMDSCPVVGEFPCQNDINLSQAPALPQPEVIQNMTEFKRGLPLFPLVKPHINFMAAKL
* marks the source's active call; other numbers are inactive results; ! = a repeat was not active.

SMILES	IDE exosite inh
O=C(NC1CCCCC1)N1CC(=O)N2[C@H](CO)[C@@H](c3ccc(/C=C/c4ccccc4)cc3)[C@@H]2C1	-3.6*
OC[C@@H]1[C@H](c2ccc(-c3ccccc3F)cc2)[C@H]2CN(Cc3ccncc3)CCCCN12	0.71
COc1ccc2c3c([nH]c2c1)[C@H](CO)N(Cc1nccs1)CC31CCN(C(=O)C2CCCCC2)CC1	-0.97
COCC(=O)N1CC(=O)N2[C@@H](CO)[C@@H](c3ccc(C#CC4CC4)cc3)[C@@H]2C1	-0.069
COc1cccc(-c2ccc(C3[C@H]4CNC[C@@H]3N4C(=O)Nc3ccccc3OC)cc2)c1 (stereo partly specified)	-3.9*
CCC(=O)N1CC(=O)N2[C@H](CO)[C@H](c3ccc(C#Cc4cccnc4)cc3)[C@@H]2C1	2
O=C(c1ccccc1)N1CC(=O)N2[C@@H](CO)[C@H](c3ccc(C#Cc4ccccc4)cc3)[C@@H]2C1	-3.8*
COc1ccc(C(=O)Nc2ccc3c(c2)C(=O)N(C)[C@H]2CC[C@@H](CC(=O)NCC4CC4)O[C@@H]2CO3)cc1	0.56
COc1ccc(S(=O)(=O)N2[C@@H]3CNC[C@H]2C3c2ccc(-c3ccccc3OC)cc2)cc1 (stereo partly specified)	-3.6*!
CC(C)[C@H]1CC=CC[C@@H](C)Oc2ccccc2C(=O)N(C)[C@H](C(C)C)C(=O)N1 (mixture of isomers)	1.5
Cc1cccc(-c2ccc(C3[C@@H]4CN(C(=O)Nc5ccc(F)cc5)C[C@H]3N4)cc2)c1 (stereo partly specified)	-0.36
CCC(=O)N1CCCCN2[C@@H](CO)[C@H](c3ccc(C#CCOC)cc3)[C@@H]2C1	2.8
CC(=O)N1CCCCN2[C@H](CO)[C@H](c3ccc(-c4ccc(C)cc4)cc3)[C@H]2C1	-1.8
CCC(=O)N1CCCCN2[C@H](CO)[C@H](c3ccc(C#Cc4cccnc4)cc3)[C@H]2C1	-3.2*
CCCC(=O)Nc1ccc2c(c1)C(=O)N(C)C[C@H](OC)[C@H](C)CN(C(=O)c1ccccn1)[C@@H](C)CO2	2.2
c1cncc(CN2C[C@@H]3N[C@H](C2)C3c2ccc(-c3cccnc3)cc2)c1 (stereo partly specified)	1.8
CN1C(=O)c2cc(NC(=O)Nc3ccc(Cl)cc3)ccc2OC[C@H]2O[C@@H](CC(=O)NCCN3CCCCC3)CC[C@H]21	0.06
O=C(Nc1ccccc1F)N1CCCCN2[C@@H](CO)[C@@H](c3ccc(/C=C/c4ccccc4)cc3)[C@@H]2C1	-1.2
C[C@@H]1CN([C@@H](C)CO)C(=O)c2cc(NC(=O)Nc3ccc4c(c3)OCO4)ccc2O[C@@H](C)CCCCO[C@@H]1CN(C)C(=O)CCCN(C)C	-0.23
CCCNC(=O)N1[C@H](CNC(C)=O)[C@@H](c2ccccc2)[C@@H]1CO	3.4
CCC(=O)N1CC(=O)N2[C@H](C1)[C@H](c1ccc(-c3cccnc3)cc1)[C@@H]2CO	-0.8
N#C[C@@H]1[C@@H](c2ccc(C3=CCCCC3)cc2)[C@H](CO)N1C(=O)CN1CCOCC1	-1.7
CC(=O)NC[C@@H]1[C@@H](c2ccc(-c3cccnc3)cc2)[C@@H](CO)N1C(=O)C1CCC1	1.3
COCC(=O)N1CCCCN2[C@H](C1)[C@H](c1ccc(C#Cc3cccnc3)cc1)[C@@H]2CO	0.39
CN1C(=O)c2cc(NC(=O)c3cccc(F)c3)ccc2OC[C@H]2O[C@H](CC(=O)NCc3ccccc3Cl)CC[C@H]21	-0.058
SMILES	IDE exosite inh
CC(=O)NC[C@H]1[C@@H](c2ccc(C3=CCCC3)cc2)[C@@H](CO)N1C(=O)C1CCC1	0.91
CC(C)NC(=O)N1CCCCN2[C@@H](CO)[C@@H](c3ccc(C#C[C@H](C)O)cc3)[C@@H]2C1	0.3
O=C(c1cccc(F)c1)N1CC(=O)N2[C@H](CO)[C@H](c3ccc(/C=C/c4ccccc4)cc3)[C@@H]2C1	-2.7
COc1cccc(-c2ccc([C@@H]3[C@@H](C#N)N(C(=O)Cc4ccccc4)[C@@H]3CO)cc2)c1	-5.3*
N#C[C@H]1[C@H](c2ccc(-c3cncnc3)cc2)[C@@H](CO)N1C(=O)CN1CCOCC1	0.85
O=C(C1CCC1)N1CCCCN2[C@H](C1)[C@@H](c1ccc(C#CC3(O)CCCC3)cc1)[C@@H]2CO	-1.1
COc1cccc(-c2ccc([C@@H]3[C@H](CO)N4CCCCN(C(=O)NC(C)C)C[C@@H]34)cc2)c1	-6.5*
COCC(=O)N1CCC2(CC1)CN[C@@H](CO)c1c2c2ccc(OC)cc2n1C	-0.72
CO[C@@H](CN(C)S(=O)(=O)c1ccc(C)cc1)[C@H](C)CN(C(=O)Nc1ccccc1F)[C@@H](C)CO	-0.75
COc1ccc2c3c(n(C)c2c1)[C@@H](CO)N(Cc1cccnc1)CC31CN(C(=O)c2cccnc2)C1	-0.39
COc1ccccc1-c1ccc([C@H]2[C@@H](C#N)N(C(=O)C3CCC3)[C@@H]2CO)cc1	-4.8*
OC[C@H]1[C@@H](c2ccc(-c3ccccc3F)cc2)[C@H]2CN(Cc3cccnc3)CCCCN21	2.5
OC[C@@H]1[C@H](c2ccc(C#Cc3ccccc3F)cc2)[C@@H]2CN(Cc3cncnc3)CCCCN12	-3.5*
OC[C@@H]1[C@H](c2ccc(-c3cccc(F)c3)cc2)[C@H]2CN(Cc3cncnc3)CCCCN12	-0.54
COc1cccc(C#Cc2ccc([C@H]3[C@@H](CO)N4C(=O)CN(C(=O)Cc5cccnc5)C[C@H]34)cc2)c1	-2
COc1ccccc1-c1ccc([C@H]2[C@H](CO)N3CCCCN(C(=O)c4ccncc4)C[C@@H]23)cc1	-2.5
COc1cccc(-c2ccccc2[C@H]2[C@@H](C#N)N(C(=O)Cc3ccccc3)[C@H]2CO)c1	0.95
COc1cccc(S(=O)(=O)N2CC[C@@H]3[C@H]2c2cc(C#Cc4cccnc4)ccc2N[C@@H]3CO)c1	0.81
CN1C(=O)c2cc(NC(=O)Nc3ccccc3Cl)ccc2OC[C@H]2O[C@H](CC(=O)NCCCN3CCOCC3)CC[C@@H]21	-14*
COc1cccc(-c2ccc(C3[C@H]4CNC[C@@H]3N4C(=O)NC3CCCCC3)cc2)c1 (stereo partly specified)	-3.8*!
O=C(c1ccccc1)N1CC(=O)N2[C@H](CO)[C@H](c3ccc(/C=C/c4ccccc4)cc3)[C@@H]2C1	-2.8
COCC(=O)N1[C@H](C#N)[C@H](c2ccc(C#Cc3ccccc3F)cc2)[C@H]1CO	-2.3
Cc1cccc(S(=O)(=O)N2C[C@H](O)COC[C@H]3O[C@H](CC(=O)Nc4ccccc4)CC[C@@H]32)c1	0.67
CCCC#Cc1ccc([C@H]2[C@@H](CO)N3CCCCN(Cc4cccnc4)C[C@@H]23)cc1	0.87
O=C(c1ccc(F)cc1)N1CC(=O)N2[C@H](CO)[C@H](c3ccc(C#CC4CCCCC4)cc3)[C@H]2C1	3.5
O=C(NC[C@H]1N[C@@H](CO)[C@H]1c1ccc(-c2ccccc2)cc1)c1ccccc1F	1.1
CC(C)C#Cc1ccc([C@H]2[C@H](CO)N3CCCCN(S(=O)(=O)Cc4ccccc4)C[C@@H]23)cc1	1.4
C[C@H]1CN([C@@H](C)CO)C(=O)c2ccccc2-c2ccccc2CO[C@H]1CN(C)S(=O)(=O)c1cn(C)cn1	-1.1
C[C@@H]1CN([C@H](C)CO)C(=O)c2cc(NS(=O)(=O)c3ccc(F)cc3)ccc2O[C@@H]1CN(C)C(=O)Nc1ccccc1	2.3
COc1ccc(-c2ccc([C@H]3[C@H](CO)N4C(=O)CN(C(=O)c5cccnc5)C[C@@H]34)cc2)cc1	-1.8
